BAZ2B inh – qHTS Assay for Inhibitors of BAZ2B | Potency, µM (doses to about 114 µM), for the others: at the top dose activity change, negative = inhibition, usual class: inhibitors | Bromodomain adjacent to zinc finger domain protein 2B (Homo sapiens), Q9UIF8 | actives 4.4% (n = 360,000) | AlphaScreen BAZ2B-H3K14Ac peptide displacement; also: % is scaled to controls: 0 for no effect and ±100 for the full control effect; nearly all actives have a fitted effect of over 60% in size
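In this displacement format the biotinylated H3(5-23) peptide acetylated at Lys14 serves as ligand at 50 nM, with BAZ2B at 50 nM in PBS pH 7.4 containing 0.01% Tween-20. Donor and acceptor beads are 10 ug/mL final.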
G9a block – qHTS Assay for Inhibitors of Histone Lysine Methyltransferase G9a | G9a H3K9 monomethylation, AlphaScreen, 2 h | Potency, µM (series often up to 102 µM), for inactives: at the highest dose activity, negative = inhibition, most hits filed as inhibitors | actives 8.8% (n = 350,000); also: % is scaled to controls: 0 for no effect and ±100 for the full control effect; nearly all actives have a fitted effect of over 75% in size
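G9a (20 nM) was preincubated 15 min with compound, then reacted 2 h at room temperature with 500 nM biotin-H3K9 peptide and 20 µM SAM. Monomethyl-H3K9 detected by AlphaScreen using anti-H3K9me1 antibody.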
GLS inh – qHTS for Inhibitors of Glutaminase (GLS). GLS enzymatic activity, qHTS titration. actives 0.21% (n = 410,000). Potency, µM (highest dose often 45.5 µM), without a hit: top-dose activity change, negative = inhibition, actives largely listed as inhibitors; also: % is scaled to controls: 0 for no effect and ±100 for the full control effect
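hKGA in 45 mM KH2PO4 pH 8.2, 0.02% Tween-20 with pin-transferred compounds; 1 mM L-glutamine (stock) plus glutamate oxidase/HRP/Amplex Red coupling added. Fluorescence read initially and after 30 min at RT.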
HP1b binding inh – HTS for Inhibitors of HP1-beta Chromodomain Interactions with Methylated Histone Tails; AlphaScreen HP1-beta / biotin-H3K9me3 peptide binding; Potency, µM (series often up to 114 µM), inactives show at the highest dose activity change, negative = inhibition, most hits filed as inhibitors; actives 0.56% (n = 390,000); AID 540317, 2011; also: nearly all actives have a fitted effect of over 70% in size
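AlphaScreen: HP1-beta (50 nM) preformed 30 min with biotin-H3(1-18)K9me3 peptide (50 nM) in PBS pH 7.4, 0.01% Tween-20. Compound added for 30 min at RT, then streptavidin donor/nickel chelate acceptor beads (10 ug/mL) for 30 min.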
JMJD2A Tudor – qHTS Assay for Inhibitors of JMJD2A-Tudor Domain. Lysine-specific demethylase 4A (Homo sapiens), O75164. AlphaScreen JMJD2A-Tudor / H3K4me3 peptide binding. actives 4.4% (n = 390,000). Potency, µM (top dose mostly 114 µM), without a hit: top-dose activity change, negative = inhibition, most hits filed as inhibitors; also: % is scaled to controls: 0 for no effect and ±100 for the full control effect; nearly all actives have a fitted effect of over 50% in size
Numbers without * were called inactive; ? = inconclusive; . = not tested or not shown; [ ] = remark or other dose. Hits are enriched below; roughly 10% of the tested compounds scored in any of these assays. Calls follow the shape of the dose curve; as a rule, active = well fitted curve in the direction sought with a large enough effect; inconclusive = small, poorly fitted or top-dose-only effect, or another doubt; inactive = no such curve, though single readings can be large; an effect the other way counts as inactive or inconclusive. Potency is read from the fitted curve at half-maximal effect.

SMILES	BAZ2B inh	G9a block	GLS inh	HP1b binding inh	JMJD2A Tudor
CCCOc1ccc(/C=N/Nc2ccc(C(=O)O)cc2)c(OCCC)c1	?	39.8µM*	-9.6%	-14.8%	?
CCc1ccc(NC(=O)Cn2ncc3c(C)n(Cc4cccc(Cl)c4)c(C)c3c2=O)cc1	79.4µM*	-4.6%[59 µM]	9.0%	22.4%	-8.1%
COc1ccccc1OCC(=O)Nc1ccc2c(c1)OCO2	50.1µM*	-19.1%	-2.7%	-7.8%	?
Cc1ccc2oc3c(c(=O)c2c1)C1(C(=O)N(C)c2ccccc21)N(CCCO)C3=O (stereo not given)	-6.3%	-8.8%[59 µM]	-7.3%	5.8%	-17.7%
COc1cccc(C(=O)NCCS(=O)(=O)NCc2cccs2)c1	-6.4%	35.5µM*	1.1%	8.6%	-2.1%
CC(=O)Nc1ccc(N2C(=O)CC(N3CCSCC3)C2=O)cc1 (stereo not given)	-20.4%	?	2.2%	9.5%	-5.2%
CCCCCCCC/C=C\CCCCCCCC(=O)O	-23.1%	27.7%[59 µM]	-11.2%	86.1%	89.1µM*
O=c1[nH]c(=O)c2[nH]c(=S)n(-c3ccccc3)c2[nH]1	.	.	7.6%	-6.8%	39.8µM*
Cc1ccc2nc3sc(C(=O)N4CCOCC4)c(N)c3cc2c1	-1.8%	14.1µM*	-14.5%	47.0%	?
O=c1oc2c(CN3CCOCC3)c(O)ccc2c2c1CCCC2	2.3%	?	28.0%	9.7%	0.3%
O=C(O)CC(NS(=O)(=O)c1c(F)cc(F)cc1Br)c1ccccc1Cl (stereo not given)	-8.7%	8.5%	10.2%	37.7%	-10.3%
CC(C)C(=O)NC(c1ccc([N+](=O)[O-])cc1)c1c(O)ccc2ccccc12 (stereo not given)	-6.9%	?	-4.6%	5.4%	-33.8%
COC(=O)CCCSc1nccn1-c1ccccc1	?	44.7µM*	-2.0%	27.3%	-18.5%
CN(c1ccccc1C(=O)Nc1ccc2ccccc2c1)S(C)(=O)=O	.	.	1.2%	40.0%	-1.3%
O=C(NCc1cccs1)c1ccc(CSc2nc3ccncc3n2Cc2cccc(F)c2)cc1	-4.3%	?	-1.2%	34.3%	-20.8%
NNc1nccc(Nc2ccccc2C(=O)O)n1	25.1µM*	?	?	-21.7%	?
CCC(Cc1ccccc1)NC(=O)/C=C/c1ccco1 (stereo not given)	-5.4%	18.0%[0.501 µM]	37.7%	5.1%	-22.4%
Cc1csc2c(N3CCCCC3)ncnc12	16.6%	.	-2.5%	19.5%	-6.7%
CCn1c(-c2cc(-c3ccc(OC(C)C)cc3)nc3ccccc23)n[nH]c1=S	-33.6%	28.2µM*	-8.8%	4.0%	-20.1%
COC(=O)c1cc(C(C)=O)n2ccccc12	50.1µM*	0.7%[59 µM]	-8.0%	-6.5%	-17.8%[11.4 µM]
Cc1ccc(S(=O)(=O)CC(=O)N2CCOCC2)cc1	4.7%	10.3%[0.501 µM]	6.6%	17.2%	-15.8%
O=C(CCCN1CCOC(c2ccccc2)C1)c1ccc(F)cc1 (stereo not given)	-2.0%	11.0%	-0.8%	30.0%	-11.5%
COc1ccc(CN2CCN(C(=O)c3cccs3)CC2)cc1Br	50.1µM*	35.5µM*	-1.8%	?	35.5µM*
CCOC(=O)c1c(C)[nH]c(=S)c(C#N)c1-c1ccc(Cl)cc1	-11.1%	-4.8%[59 µM]	-16.3%	14.3%	-33.8%
COc1cccc(-c2cncnc2NCc2cnc(C)cn2)c1	.	0.6%[0.501 µM]	.	.	.
CCOc1ccc2cc(C3CC(c4ccco4)=NN3S(C)(=O)=O)c(=O)[nH]c2c1 (stereo not given)	-32.4%	.	-15.1%	?	50.1µM*
Cc1cc(=O)n(CNC(=O)c2ccccc2)c(=S)[nH]1	2.3%	15.3%[12.7 µM]	-1.9%	9.6%	56.2µM*
